According to PubChem BioAssay AID1159580 (chemical genetic matrix, 2015):
Out of some 5,500 compounds screened, about 2,000 (36%) were called active. About 18% were inconclusive and are not listed. Cut-off read from the data, not from the text of the source: active = normalized growth mostly below about 0.91 (no sharp cut-off); inconclusive = no clear call, values can overlap the other calls; inactive = mostly above about 0.92. The list shows a part of the results.

Experiment: chemical genetic growth profiling, strain panel (AID 1159580);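 note: tested at 20 µM; growth read once vehicle control cultures reached saturation at 30 °C; 1 = growth at the plate median or of vehicle wells; lower values mean less growth of the strain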
Conditions: growth OD

Measured: normalized growth

CC(C)(C)NC[C@@H](O)COc1nsnc1N1CCOCC1
inactive: S. cerevisiae deletion strains, locus YJR075W, strain HOC1, active compounds read low 0.995 | S. cerevisiae deletion strains, locus YKL009W, strain mrt4, active compounds read low 1.03 | S. cerevisiae deletion strains, locus YKL068W, active compounds read low 0.989 | S. cerevisiae deletion strains, locus YKL085W, strain MDH1 (second series), active compounds read low 0.983 | S. cerevisiae deletion strains, locus YKL085W, strain MDH1, active compounds read low 0.983 | S. cerevisiae deletion strains, locus YKL160W, strain elf1, active compounds read low 1.01 | S. cerevisiae deletion strains, locus YKR001C, strain vps1, active compounds read low 0.952 | S. cerevisiae deletion strains, locus YKR026C, strain gcn3, active compounds read low 1.02 | S. cerevisiae deletion strains, locus YKR091W, strain srl3, active compounds read low 1.01 | S. cerevisiae deletion strains, locus YLL001W, strain dnm1, active compounds read low 1 | S. cerevisiae deletion strains, locus YLL026W, active compounds read low 1.01 | S. cerevisiae deletion strains, locus YLL041C, strain sdh2, active compounds read low 1.03 | S. cerevisiae deletion strains, locus YLR027C, strain aat2, active compounds read low 1.01 | S. cerevisiae deletion strains, locus YLR039C, strain RIC1, active compounds read low 1.01 | S. cerevisiae deletion strains, locus YLR058C, strain SHM2, active compounds read low 1 | S. cerevisiae deletion strains, locus YLR102C, strain apc9, active compounds read low 0.976 | S. cerevisiae deletion strains, locus YLR113W, strain HOG1, active compounds read low 0.975 | S. cerevisiae deletion strains, locus YLR221C, strain rsa3, active compounds read low 0.995 | S. cerevisiae deletion strains, locus YLR258W, strain gsy2, active compounds read low 1.01 | S. cerevisiae deletion strains, locus YLR262C, strain YPT6 (second series), active compounds read low 1.03 | S. cerevisiae deletion strains, locus YLR262C, strain YPT6, active compounds read low 1.02 | S. cerevisiae deletion strains, locus YLR268W, strain sec22, active compounds read low 0.961 | S. cerevisiae deletion strains, locus YLR320W, strain mms22, active compounds read low 0.997 | S. cerevisiae deletion strains, locus YLR330W, strain CHS5, active compounds read low 0.989 | S. cerevisiae deletion strains, locus YLR342W, strain FKS1 (second series), active compounds read low 0.992 | S. cerevisiae deletion strains, locus YLR342W, strain FKS1, active compounds read low 1 | S. cerevisiae deletion strains, locus YLR357W, strain rsc2, active compounds read low 0.998 | S. cerevisiae deletion strains, locus YLR370C, strain arc18, active compounds read low 1.02 | S. cerevisiae deletion strains, locus YLR371W, strain rom2, active compounds read low 0.977 | S. cerevisiae deletion strains, locus YLR384C, strain iki3, active compounds read low 1.01 | S. cerevisiae deletion strains, locus YLR418C, strain cdc73, active compounds read low 1.03 | S. cerevisiae deletion strains, locus YML016C, strain PPZ1, active compounds read low 0.988 | S. cerevisiae deletion strains, locus YML032C, strain rad52, active compounds read low 1.01 | S. cerevisiae deletion strains, locus YML120C, strain ndi1, active compounds read low 1.02 | S. cerevisiae deletion strains, locus YML124C, strain tub3, active compounds read low 0.988 | S. cerevisiae deletion strains, locus YMR058W, strain fet3, active compounds read low 1 | S. cerevisiae deletion strains, locus YMR078C, strain ctf18, active compounds read low 0.972 | S. cerevisiae deletion strains, locus YMR125W, strain sto1, active compounds read low 1.02 | S. cerevisiae deletion strains, locus YMR129W, active compounds read low 1.02 | S. cerevisiae deletion strains, locus YMR205C, strain PFK2, active compounds read low 1.02 | S. cerevisiae deletion strains, locus YMR223W, strain ubp8, active compounds read low 1.02 | S. cerevisiae deletion strains, locus YMR231W, strain pep5, active compounds read low 1.01 | S. cerevisiae deletion strains, locus YMR263W, strain SAP30, active compounds read low 0.997 | S. cerevisiae deletion strains, locus YMR307W, strain GAS1, active compounds read low 0.921 | S. cerevisiae deletion strains, locus YNL067W, strain RPL9B, active compounds read low 0.999 | S. cerevisiae deletion strains, locus YNL071W, strain lat1, active compounds read low 1.01 | S. cerevisiae deletion strains, locus YNL153C, strain GIM3, active compounds read low 0.988 | S. cerevisiae deletion strains, locus YNL183C, strain NPR1, active compounds read low 0.934 | S. cerevisiae deletion strains, locus YNL209W, strain ssb2, active compounds read low 1.02 | S. cerevisiae deletion strains, locus YNL233W, strain BNI4, active compounds read low 0.973 | S. cerevisiae deletion strains, locus YNL248C, strain rpa49, active compounds read low 1.02 | S. cerevisiae deletion strains, locus YNL250W, strain rad50, active compounds read low 0.969 | S. cerevisiae deletion strains, locus YNL271C, strain bni1, active compounds read low 0.985 | S. cerevisiae deletion strains, locus YNL298W, strain CLA4, active compounds read low 0.993 | S. cerevisiae deletion strains, locus YNL307C, strain MCK1, active compounds read low 0.974 | S. cerevisiae deletion strains, locus YNL322C, strain KRE1 (second series), active compounds read low 1 | S. cerevisiae deletion strains, locus YNL322C, strain KRE1, active compounds read low 0.993 | S. cerevisiae deletion strains, locus YNR049C, strain mso1, active compounds read low 1.01 | S. cerevisiae deletion strains, locus YNR052C, strain pop2, active compounds read low 0.994 | S. cerevisiae deletion strains, locus YOL006C, strain TOP1, active compounds read low 0.993 | S. cerevisiae deletion strains, locus YOL012C, strain htz1 0.711 | S. cerevisiae deletion strains, locus YOL147C, strain pex11, active compounds read low 0.993 | S. cerevisiae deletion strains, locus YOR001W, strain rrp6, active compounds read low 1.02 | S. cerevisiae deletion strains, locus YOR061W, strain CKA2, active compounds read low 1 | S. cerevisiae deletion strains, locus YOR069W, strain VPS5, active compounds read low 0.99 | S. cerevisiae deletion strains, locus YOR070C, strain gyp1, active compounds read low 1.01 | S. cerevisiae deletion strains, locus YOR080W, strain dia2, active compounds read low 1.02 | S. cerevisiae deletion strains, locus YOR083W, strain WHI5, active compounds read low 0.981 | S. cerevisiae deletion strains, locus YOR106W, strain vam3, active compounds read low 1.03 | S. cerevisiae deletion strains, locus YOR136W, strain idh2, active compounds read low 0.988 | S. cerevisiae deletion strains, locus YOR144C, strain elg1, active compounds read low 0.982 | S. cerevisiae deletion strains, locus YOR184W, strain ser1, active compounds read low 0.989 | S. cerevisiae deletion strains, locus YOR231W, strain MKK1, active compounds read low 0.988 | S. cerevisiae deletion strains, locus YOR265W, strain rbl2, active compounds read low 1.02 | S. cerevisiae deletion strains, locus YOR270C, strain vph1, active compounds read low 1.04 | S. cerevisiae deletion strains, locus YOR290C, strain snf2, active compounds read low 1.01 | S. cerevisiae deletion strains, locus YOR316C, strain cot1, active compounds read low 0.978 | S. cerevisiae deletion strains, locus YPL051W, strain arl3, active compounds read low 1.01 | S. cerevisiae deletion strains, locus YPL078C, strain atp4, active compounds read low 1.01 | S. cerevisiae deletion strains, locus YPL106C, strain sse1, active compounds read low 0.994 | S. cerevisiae deletion strains, locus YPL240C, strain hsp82, active compounds read low 1.02 | S. cerevisiae deletion strains, locus YPL241C, strain CIN2, active compounds read low 0.992 | S. cerevisiae deletion strains, locus YPL256C, strain CLN2, active compounds read low 0.984 | S. cerevisiae deletion strains, locus YPR119W, strain clb2, active compounds read low 0.983 | S. cerevisiae deletion strains, locus YPR141C, strain kar3, active compounds read low 0.973 | S. cerevisiae deletion strains, locus YPR163C, strain tif3, active compounds read low 0.982 | S. cerevisiae deletion strains, locus YPR167C, strain met16, active compounds read low 0.989 | S. cerevisiae deletion strains, strain wtn01, active compounds read low 0.943 | S. cerevisiae strains, strain wild type, active compounds read low 0.994
